Results from PubChem BioAssay AID720700 (The Scripps Research Institute Molecular Screening Center, 2013).
Hit rate of the full screen: of about 370,000 compounds, about 3,100 (0.84%) were called active. Shown is part of a subset that was picked to be rich in actives. Values without a mark were called inactive. Cut-off read from the data, not from the text of the source: active = inhibition above about 9.5%; inactive = the rest.

Biological target: 1-phosphatidylinositol 4,5-bisphosphate phosphodiesterase gamma-1 (Homo sapiens) (UniProt P19174)
Assay: blockers of human PLCG1 activity – biochemical, fluorescence, purified enzyme, primary screen (AID 720700)
Settings: purified PLC-gamma1, fluorogenic substrate, at 12.2 µM, hits give high values

1-phosphatidylinositol 4,5-bisphosphate phosphodiesterase gamma-1 (Homo sapiens), sequence (P19174 whole entry, looked up): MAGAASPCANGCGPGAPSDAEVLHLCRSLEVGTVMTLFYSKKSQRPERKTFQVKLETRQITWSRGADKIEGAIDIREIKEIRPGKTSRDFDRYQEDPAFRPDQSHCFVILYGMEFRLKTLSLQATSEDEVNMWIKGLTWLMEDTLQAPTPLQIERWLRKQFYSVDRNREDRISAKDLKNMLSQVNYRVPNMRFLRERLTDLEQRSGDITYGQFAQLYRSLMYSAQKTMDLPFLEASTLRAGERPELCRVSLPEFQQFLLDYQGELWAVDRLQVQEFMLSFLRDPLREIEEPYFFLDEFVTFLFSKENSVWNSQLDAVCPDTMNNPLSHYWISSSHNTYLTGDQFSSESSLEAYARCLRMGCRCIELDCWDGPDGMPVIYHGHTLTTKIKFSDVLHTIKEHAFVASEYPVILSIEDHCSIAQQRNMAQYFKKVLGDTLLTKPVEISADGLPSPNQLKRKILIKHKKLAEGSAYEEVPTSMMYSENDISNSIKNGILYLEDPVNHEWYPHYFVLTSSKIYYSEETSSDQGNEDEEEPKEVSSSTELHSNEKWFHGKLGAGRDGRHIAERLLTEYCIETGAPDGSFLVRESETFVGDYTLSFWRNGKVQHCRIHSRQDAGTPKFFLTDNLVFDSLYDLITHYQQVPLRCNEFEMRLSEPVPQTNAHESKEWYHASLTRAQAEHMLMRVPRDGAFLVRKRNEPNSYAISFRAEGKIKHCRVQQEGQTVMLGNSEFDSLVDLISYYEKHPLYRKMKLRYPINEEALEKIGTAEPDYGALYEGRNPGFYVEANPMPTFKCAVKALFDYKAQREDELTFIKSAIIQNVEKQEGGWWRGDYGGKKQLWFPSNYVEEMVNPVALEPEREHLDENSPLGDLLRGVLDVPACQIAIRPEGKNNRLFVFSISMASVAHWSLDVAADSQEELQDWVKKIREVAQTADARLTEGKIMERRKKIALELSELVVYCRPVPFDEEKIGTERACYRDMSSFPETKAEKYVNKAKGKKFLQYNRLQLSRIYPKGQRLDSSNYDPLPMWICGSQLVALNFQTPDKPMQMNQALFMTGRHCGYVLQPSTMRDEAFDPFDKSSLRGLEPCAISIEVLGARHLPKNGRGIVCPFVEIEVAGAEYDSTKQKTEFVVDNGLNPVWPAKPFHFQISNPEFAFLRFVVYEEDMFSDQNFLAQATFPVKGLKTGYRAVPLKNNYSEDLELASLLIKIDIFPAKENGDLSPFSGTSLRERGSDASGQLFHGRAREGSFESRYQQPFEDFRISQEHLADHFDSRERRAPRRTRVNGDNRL

`CS(=O)(=O)Nc1cccc(C2=NN(C(=O)c3cccc(F)c3)C(c3cccs3)C2)c1` (stereo not drawn) was tested. Which inhibition did it give?
The inhibition was -0.97%.

Which inhibition does the source give for `Nn1c(SCC(=O)Nc2cccc3ccccc23)nnc1-c1cc(-c2ccc(F)cc2)n[nH]1` here?
The inhibition was -1.09%.

With `Cc1ccccc1CN1CCCCC(NC(=O)Nc2ccccc2F)C1=O` (stereo not drawn) as the molecule, how does the inhibition read?
Its inhibition is 4.92%.

For `CCn1c(=O)n2n(c1=O)[C@@]1(C=C3CCCC[C@H]32)N=C(NC(=O)c2ccccc2)N(Cc2ccccc2)[C@H]1Cc1ccccc1`, which inhibition is on record?
The inhibition was -12.3%.

How did the inhibition turn out when `COc1ccc(N2CC(C(=O)N[C@@H](C)C(=O)N3CCCCC3)CC2=O)cc1` (stereo partly drawn) was run?
Its inhibition is -2.8%.

Which inhibition does the source give for `O=C(c1ccccn1)c1ncc(C(F)(F)F)cc1Cl` here?
The inhibition was 1.59%.

For `O=C(NC(C(=O)NCCN1CCOCC1)C12CC3CC(CC(C3)C1)C2)C1CCCCC1` (stereo not drawn), which inhibition is on record?
Its inhibition is -1.07%.

Which inhibition does the source give for `C/C(CC(C)C)=N\Oc1nc(C)cc(C)n1` here?
Its inhibition is 9.91% (active).

How did the inhibition turn out when `O=C(CSc1nc2sc3c(c2c(=O)n1-c1ccccc1)CCCC3)NN=Cc1ccc(OCc2ccccc2)cc1` was run?
Its inhibition is -0.49%.

`O=[N+]([O-])c1cc(S(=O)(=O)N2CCCC2)ccc1NN=C1CCCC1` was tested. Which inhibition did it give?
Its inhibition is 7.15%.

Which inhibition does the source give for `CCCCNC(=O)C[C@H]1C(=O)N(Cc2ccc(OC)cc2)C2=CCCC[C@@]21C(=O)OCC` here?
The inhibition was 4.39%.

For `NC(c1csc(NC(=O)Nc2cccc(C(F)(F)F)c2)n1)C1CCCCC1` (stereo not drawn), which inhibition is on record?
Its inhibition is 6.49%.

For `O=S(=O)(Nc1ncccn1)c1ccc(NS(=O)(=O)c2cccc(Cl)c2Cl)cc1`, which inhibition is on record?
Its inhibition is 4.05%.

With `CC(=O)OCCN1CCCC12CCC(c1ccccc1)CC2` (stereo not drawn) as the molecule, how does the inhibition read?
The inhibition was -1.82%.

Which inhibition does the source give for `CCC(C)CN1C(=O)CSCC1(C)C(=O)NCc1ccccc1` (stereo not drawn) here?
The inhibition was 3.07%.

For `COc1ccc(C(N)c2csc(NC(=O)Nc3cccc(C(F)(F)F)c3)n2)cc1` (stereo not drawn), which inhibition is on record?
The inhibition was 14.7% (active).

For `COCc1cc(C(C)=O)ccc1OC`, which inhibition is on record?
The inhibition was 12.2% (active).

For `O=C(NCc1ccc(Cl)cc1)C1CCCN(c2nc3ccccc3o2)C1` (stereo not drawn), which inhibition is on record?
Its inhibition is 1.63%.

With `O=c1c([N+](=O)[O-])cccn1Cc1ccc(F)cc1Cl` as the molecule, how does the inhibition read?
Its inhibition is 3.37%.

With `Cc1ccc(-n2c(SCC(=O)Nc3ccc(S(=O)(=O)Nc4nccs4)cc3)nnc2-c2ccncc2)cc1` as the molecule, how does the inhibition read?
Its inhibition is -4.02%.

With `CC1(C)Cc2nc3sc4c(SCC(=O)NC(c5ccccc5)c5ccccc5)ncnc4c3cc2CO1` as the molecule, how does the inhibition read?
The inhibition was -1.56%.

`CCCC[C@H](C(=O)N(CC)c1ccccc1)[C@@H](O)c1ccc2ccccc2c1` was tested. Which inhibition did it give?
The inhibition was 2.96%.

With `CNC(=O)C[C@H]1C(=O)N(c2ccc(OC)cc2)C[C@@H]1Cc1ccccc1` as the molecule, how does the inhibition read?
The inhibition was 1.07%.

With `C=CCN1[C@H](CC(C)C)COc2cccc(N3CCCC3)c2S1(=O)=O` as the molecule, how does the inhibition read?
Its inhibition is -4.7%.

How did the inhibition turn out when `COC(=O)c1cc(S(=O)(=O)N2CCN(C(=O)C3CCCO3)CC2)cn1C` (stereo not drawn) was run?
Its inhibition is 0.5%.

For `CCn1c(SCC(=O)Nc2ccc(Br)cc2)nc2sc3c(c2c1=O)CCN(C)C3`, which inhibition is on record?
The inhibition was -70.8%.

For `COc1ccc(C2(c3ccc(OC)cc3)NC(=O)N(CC(=O)Nc3cc(C)on3)C2=O)cc1`, which inhibition is on record?
Its inhibition is 0.49%.

`CCCCNc1ccc(C(=O)Nc2cccc(C)n2)cc1[N+](=O)[O-]` was tested. Which inhibition did it give?
The inhibition was 16.8% (active).

How did the inhibition turn out when `O=C(CSc1nnc(-c2ccncc2)n1-c1ccc(Cl)cc1)Nc1ccc(C(=O)O)cc1` was run?
The inhibition was -0.57%.

`COc1ccc(C(=O)OCCN(C)C2CN(Cc3cn(Cc4cccc(C)c4)nn3)S(=O)(=O)C2)cc1OC` (stereo not drawn) was tested. Which inhibition did it give?
Its inhibition is 3.3%.

Which inhibition does the source give for `CC(C)C(NC(=O)C1CCC(C(C)(C)C)CC1)C(=O)NCCCN1CCCCC1` (stereo not drawn) here?
Its inhibition is 10.2% (active).

For `C[C@]12c3[nH]c4ccc(Cl)cc4c3CCN1C(=O)[C@@H](CC(=O)NCCCn1ccnc1)C[C@@H]2C(=O)N1CCOCC1`, which inhibition is on record?
Its inhibition is 13.5% (active).

Which inhibition does the source give for `CCN(CC)CCCNC(=O)c1ccc2c(=O)n(Cc3ccc4c(c3)OCO4)c(=S)[nH]c2c1` here?
Its inhibition is -2.49%.

`O=C(Nc1ccccc1Cl)/C(Cl)=C(\Cl)S(=O)c1ccccc1` (stereo not drawn) was tested. Which inhibition did it give?
Its inhibition is 12.4% (active).

How did the inhibition turn out when `CC1Oc2ccccc2N(Cc2cccnc2)C1=O` (stereo not drawn) was run?
Its inhibition is 11% (active).

With `COc1cccc(N2CCN(CC(=O)N(C)Cc3ccc(F)cc3)CC2)c1` as the molecule, how does the inhibition read?
Its inhibition is 0.54%.

For `CCOC(=O)[C@]12CCCCC/C=C\1N(Cc1ccc(OC)cc1)C(=O)[C@H]2CC(=O)NCc1ccc(C)o1`, which inhibition is on record?
The inhibition was 0.82%.

How did the inhibition turn out when `C=CCNC(=O)C12CC3CC(C1)CC(C(=O)NCC=C)(C3)C2` was run?
Its inhibition is -0.37%.

With `O=C(c1cccc(C(F)(F)F)c1)N1CC[C@H]2[C@H](CCCN2Cc2cc(F)cc(F)c2)C1` as the molecule, how does the inhibition read?
The inhibition was -2.47%.

With `CN(CC(=O)NC1CCN(Cc2ccccc2)CC1)S(=O)(=O)c1ccc(Cl)s1` as the molecule, how does the inhibition read?
The inhibition was 6.37%.

How did the inhibition turn out when `COC(=O)Cc1ccc(NC(=S)NCc2ccco2)cc1` was run?
The inhibition was 2.1%.

With `Cc1ccc(S(=O)(=O)Cn2nnnc2CN2CCN(Cc3ccc4c(c3)OCO4)CC2)cc1` as the molecule, how does the inhibition read?
The inhibition was 10.9% (active).

Which inhibition does the source give for `CCCCCCN1CCS(=O)(=O)N(Cc2ccc(C(F)(F)F)cc2)C(C(=O)OC)C1` (stereo not drawn) here?
Its inhibition is -2.36%.
